# Laboratory results as given in PubChem BioAssay (EPA / NIEHS).
# Inconclusive results are not listed. A structure can be active in one record and inactive in another. Calls of active or inactive are those of the source. How the source made its calls: active means hit-call score of the fitted dose curve at least 0.9, where 1 is the maximum; inconclusive means response in the unintended direction; inactive means score below 0.9.
# Tests used:
# [1] = target: human Thromboxane A2 Receptor (TXA2), TBXA2R (gene 6915) (UniProt P21731); assay: NVS_GPCR_hTXA2: NovaScreen (NVS) G Protein-Coupled Receptor Assay for human Thromboxane A2 Receptor (TXA2) (AID 2283282);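 further: actives reduce bound radioligand signal relative to DMSO baseline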
# human Thromboxane A2 Receptor (TXA2), TBXA2R (gene 6915), sequence (P21731 whole entry, looked up): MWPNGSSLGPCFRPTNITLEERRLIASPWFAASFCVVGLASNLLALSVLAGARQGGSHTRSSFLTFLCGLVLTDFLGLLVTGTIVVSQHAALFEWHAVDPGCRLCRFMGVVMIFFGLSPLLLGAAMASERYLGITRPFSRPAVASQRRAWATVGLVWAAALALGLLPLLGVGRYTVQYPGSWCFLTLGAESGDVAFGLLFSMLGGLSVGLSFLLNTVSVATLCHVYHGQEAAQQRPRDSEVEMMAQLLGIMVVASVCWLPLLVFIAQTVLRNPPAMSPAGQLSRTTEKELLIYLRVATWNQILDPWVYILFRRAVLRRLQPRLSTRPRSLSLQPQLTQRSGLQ
# Summary of the method: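 Cell-free radioligand binding on membrane protein from human platelets; radioligand displacement read by filter-based scintillation counting after 1 h. Primary screen in duplicate at 25 uM, actives then run in concentration series; loss of signal versus DMSO.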
# [2] = target: human Orphanin, Opioid Related Nociceptin Receptor 1 (ORL1), OPRL1 (gene 4987) (UniProt P41146); assay: NVS_GPCR_hORL1: NovaScreen (NVS) G Protein-Coupled Receptor Assay for human Orphanin, Opioid Related Nociceptin Receptor 1 (ORL1) (AID 2283283)
# human Orphanin, Opioid Related Nociceptin Receptor 1 (ORL1), OPRL1 (gene 4987), sequence (P41146 whole entry, looked up): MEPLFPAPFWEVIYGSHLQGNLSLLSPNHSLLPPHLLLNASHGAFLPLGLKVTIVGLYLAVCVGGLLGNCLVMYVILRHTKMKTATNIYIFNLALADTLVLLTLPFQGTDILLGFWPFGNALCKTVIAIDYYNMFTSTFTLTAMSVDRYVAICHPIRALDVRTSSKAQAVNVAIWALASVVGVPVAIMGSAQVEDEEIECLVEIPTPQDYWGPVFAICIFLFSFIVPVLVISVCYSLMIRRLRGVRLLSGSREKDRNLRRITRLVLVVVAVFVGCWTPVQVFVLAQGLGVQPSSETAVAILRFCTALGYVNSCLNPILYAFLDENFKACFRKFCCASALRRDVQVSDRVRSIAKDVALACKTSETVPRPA
# Summary of the method: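 Filter-based radioligand displacement with receptor extracted from HEK293 cells, read 1 hour after dosing by scintillation counting. Duplicate single-point screen at 25 uM; qualifying chemicals then run in concentration-response to 50 uM, analysed relative to DMSO.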
# [3] = target: human Opioid Receptor Mu (Opiate Mu), OPRM1 (gene 4988) (UniProt P35372); assay: NVS_GPCR_hOpiate_mu: NovaScreen (NVS) G Protein-Coupled Receptor Assay for human Opioid Receptor Mu (Opiate Mu) (AID 2283290);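 further: hits lower bound tracer signal versus DMSO meaning displacement of the ligand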
# human Opioid Receptor Mu (Opiate Mu), OPRM1 (gene 4988), sequence (P35372 whole entry, looked up): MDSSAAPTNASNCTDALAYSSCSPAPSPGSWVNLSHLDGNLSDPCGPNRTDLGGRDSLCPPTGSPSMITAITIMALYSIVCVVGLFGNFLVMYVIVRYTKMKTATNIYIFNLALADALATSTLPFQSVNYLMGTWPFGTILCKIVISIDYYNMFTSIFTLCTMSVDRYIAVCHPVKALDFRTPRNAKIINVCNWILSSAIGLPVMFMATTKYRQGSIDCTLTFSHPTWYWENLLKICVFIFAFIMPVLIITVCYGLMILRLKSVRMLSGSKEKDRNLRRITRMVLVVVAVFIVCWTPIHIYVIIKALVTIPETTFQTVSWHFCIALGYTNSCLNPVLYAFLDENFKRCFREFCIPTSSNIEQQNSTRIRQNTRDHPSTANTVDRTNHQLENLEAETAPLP
# Summary of the method: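 Radioligand displacement binding on membranes from CHO cells expressing the receptor, 2.5 h after dosing, filter-based scintillation counting; loss of signal vs DMSO baseline. Screened in duplicate at 25 uM, actives then run in concentration series.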
# [4] = target: rat Corticotropin Releasing Factor Receptor (CRF), Crhr1 (gene 58959) (UniProt P35353); assay: NVS_GPCR_rCRF: NovaScreen (NVS) G Protein-Coupled Receptor Assay for rat Corticotropin Releasing Factor Receptor (CRF) (AID 2283300)
# rat Corticotropin Releasing Factor Receptor (CRF), Crhr1 (gene 58959), sequence (P35353 whole entry, looked up): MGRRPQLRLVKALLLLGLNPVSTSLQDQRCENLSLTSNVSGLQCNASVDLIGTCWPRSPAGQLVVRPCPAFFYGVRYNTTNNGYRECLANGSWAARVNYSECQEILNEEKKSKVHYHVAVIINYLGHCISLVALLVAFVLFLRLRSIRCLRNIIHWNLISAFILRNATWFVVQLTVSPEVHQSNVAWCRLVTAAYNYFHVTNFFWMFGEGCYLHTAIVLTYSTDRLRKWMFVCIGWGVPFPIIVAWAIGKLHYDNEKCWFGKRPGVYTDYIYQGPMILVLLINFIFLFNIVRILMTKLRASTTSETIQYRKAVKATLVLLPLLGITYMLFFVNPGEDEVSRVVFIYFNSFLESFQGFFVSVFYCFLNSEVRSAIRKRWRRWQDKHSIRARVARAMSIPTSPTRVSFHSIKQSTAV
# Summary of the method: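 Rat cortical membranes used as receptor source in a radioligand competitive displacement binding assay; scintillation read 2 h after dosing. Primary screen run in duplicate at 25 uM; loss of signal versus DMSO baseline indicates binding.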
# [5] = target: rat Glutamate, AMPA Site (AMPA), Gria1 (gene 50592) (UniProt P19490); assay: NVS_LGIC_rAMPA: NovaScreen (NVS) Ligand-Gated Ion Channel Assay for rat Glutamate, AMPA Site (AMPA) (AID 2283324)
# rat Glutamate, AMPA Site (AMPA), Gria1 (gene 50592), sequence (P19490 whole entry, looked up): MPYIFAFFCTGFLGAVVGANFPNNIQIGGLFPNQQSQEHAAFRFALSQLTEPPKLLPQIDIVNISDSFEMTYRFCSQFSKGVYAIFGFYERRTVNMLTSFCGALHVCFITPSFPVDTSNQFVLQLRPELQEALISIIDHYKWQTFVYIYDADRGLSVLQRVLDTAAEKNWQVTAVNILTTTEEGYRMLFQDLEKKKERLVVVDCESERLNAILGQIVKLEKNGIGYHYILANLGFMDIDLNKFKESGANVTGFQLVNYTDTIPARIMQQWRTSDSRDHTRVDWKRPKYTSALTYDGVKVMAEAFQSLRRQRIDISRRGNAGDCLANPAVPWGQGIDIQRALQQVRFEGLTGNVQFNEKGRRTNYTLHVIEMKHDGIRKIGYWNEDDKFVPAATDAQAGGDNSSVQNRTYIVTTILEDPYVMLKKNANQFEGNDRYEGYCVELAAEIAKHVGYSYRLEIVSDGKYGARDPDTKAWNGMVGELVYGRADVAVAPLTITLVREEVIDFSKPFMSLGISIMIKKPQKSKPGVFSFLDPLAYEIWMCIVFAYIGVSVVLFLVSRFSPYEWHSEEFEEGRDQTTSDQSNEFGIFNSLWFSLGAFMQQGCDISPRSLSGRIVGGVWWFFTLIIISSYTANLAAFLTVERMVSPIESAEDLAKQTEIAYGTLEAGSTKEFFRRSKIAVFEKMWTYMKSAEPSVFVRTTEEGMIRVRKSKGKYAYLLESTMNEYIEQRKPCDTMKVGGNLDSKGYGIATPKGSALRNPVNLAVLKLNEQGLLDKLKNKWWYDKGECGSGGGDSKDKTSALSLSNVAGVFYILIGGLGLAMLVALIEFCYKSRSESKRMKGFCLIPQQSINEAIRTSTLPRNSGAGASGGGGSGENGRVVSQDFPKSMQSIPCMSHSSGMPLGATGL
# Summary of the method: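 Rat forebrain membranes; radioligand binding read 1 h after dosing by filtration and scintillation counting. Duplicate single-point screen at 25 uM, then concentration-response to 50 uM for threshold hits (e.g. 30% inhibition); loss of signal vs DMSO.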
# [6] = target: Sodium channel protein type 1 subunit alpha (Rattus norvegicus) (UniProt P04774); assay: NVS_IC_rNaCh_site2: NovaScreen (NVS) Ion Channel Assay for rat Sodium Channel, Site 2 (NaCh) (AID 2283322);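 further: hit means loss of radioligand binding signal relative to DMSO so AC50 marks displacement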
# Summary of the method: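 Membranes: rat forebrain. Format: competitive radioligand displacement, filter separation, scintillation readout, 1 h exposure. Primary screen in duplicate at 25 uM; actives retested in concentration series.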
# [7] = target: rat Neonicotinoid receptor (NNR), Chrna7 (gene 25302) (UniProt Q05941); assay: NVS_LGIC_rNNR_BungSens: NovaScreen (NVS) Ligand-Gated Ion Channel Assay for rat Neonicotinoid receptor (NNR) (AID 2283315)
# rat Neonicotinoid receptor (NNR), Chrna7 (gene 25302), sequence (Q05941 whole entry, looked up): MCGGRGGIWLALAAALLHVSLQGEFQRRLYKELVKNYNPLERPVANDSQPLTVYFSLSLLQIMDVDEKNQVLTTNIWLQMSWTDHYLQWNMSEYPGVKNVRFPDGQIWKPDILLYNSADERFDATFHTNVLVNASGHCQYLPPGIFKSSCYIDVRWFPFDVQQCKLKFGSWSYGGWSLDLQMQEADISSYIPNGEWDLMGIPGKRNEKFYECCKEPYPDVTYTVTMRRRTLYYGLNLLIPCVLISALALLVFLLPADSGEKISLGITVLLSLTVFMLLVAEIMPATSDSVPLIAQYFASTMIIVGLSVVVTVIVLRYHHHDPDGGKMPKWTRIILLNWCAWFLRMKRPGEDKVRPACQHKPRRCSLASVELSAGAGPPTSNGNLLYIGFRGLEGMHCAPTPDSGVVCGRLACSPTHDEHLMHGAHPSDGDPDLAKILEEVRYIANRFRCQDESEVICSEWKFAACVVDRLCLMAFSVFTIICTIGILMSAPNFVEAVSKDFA
# Summary of the method: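 Radioligand displacement binding on rat cortical membranes, 2.5 h incubation, filtration and scintillation counting. Loss of specific binding fitted relative to DMSO.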
# [8] = target: rat Adrenergic Receptor, Alpha 2 (Adra2), Non-selective Binding, Adra2a (gene 25083) (UniProt P22909); assay: NVS_GPCR_rAdra2_NonSelective: NovaScreen (NVS) G Protein-Coupled Receptor Assay for rat Adrenergic Receptor, Alpha 2 (Adra2), Non-selective Binding (AID 2283299)
# rat Adrenergic Receptor, Alpha 2 (Adra2), Non-selective Binding, Adra2a (gene 25083), sequence (P22909 whole entry, looked up): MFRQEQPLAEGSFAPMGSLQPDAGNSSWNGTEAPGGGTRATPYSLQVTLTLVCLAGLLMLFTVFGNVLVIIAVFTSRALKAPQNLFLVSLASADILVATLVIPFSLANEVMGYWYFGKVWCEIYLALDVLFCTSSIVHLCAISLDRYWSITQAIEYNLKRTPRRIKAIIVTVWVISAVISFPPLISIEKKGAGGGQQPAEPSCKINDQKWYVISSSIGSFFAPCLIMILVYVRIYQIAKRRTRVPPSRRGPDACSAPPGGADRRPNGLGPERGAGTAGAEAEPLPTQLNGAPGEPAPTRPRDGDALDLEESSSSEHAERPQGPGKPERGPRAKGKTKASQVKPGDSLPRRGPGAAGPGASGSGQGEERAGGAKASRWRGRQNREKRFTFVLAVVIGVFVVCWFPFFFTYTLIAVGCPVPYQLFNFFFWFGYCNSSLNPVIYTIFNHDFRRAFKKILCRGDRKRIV
# Summary of the method: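 Rat cortical membranes, radioligand competitive displacement read by filter-based scintillation counting 1.25 hours after dosing. Primary screen in duplicate at 25 uM; actives followed up in concentration series.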
# [9] = target: Voltage-dependent N-type calcium channel subunit alpha-1B (Rattus norvegicus) (UniProt Q02294); assay: NVS_IC_rCaChN: NovaScreen (NVS) Ion Channel Assay for rat Calcium Channel, Type N (CaChN) (AID 2283317)
# [10] = target: human Opioid Receptor Delta 1 (Opiate D1), OPRD1 (gene 4985) (UniProt P41143); assay: NVS_GPCR_hOpiate_D1: NovaScreen (NVS) G Protein-Coupled Receptor Assay for human Opioid Receptor Delta 1 (Opiate D1) (AID 2283280)
# human Opioid Receptor Delta 1 (Opiate D1), OPRD1 (gene 4985), sequence (P41143 whole entry, looked up): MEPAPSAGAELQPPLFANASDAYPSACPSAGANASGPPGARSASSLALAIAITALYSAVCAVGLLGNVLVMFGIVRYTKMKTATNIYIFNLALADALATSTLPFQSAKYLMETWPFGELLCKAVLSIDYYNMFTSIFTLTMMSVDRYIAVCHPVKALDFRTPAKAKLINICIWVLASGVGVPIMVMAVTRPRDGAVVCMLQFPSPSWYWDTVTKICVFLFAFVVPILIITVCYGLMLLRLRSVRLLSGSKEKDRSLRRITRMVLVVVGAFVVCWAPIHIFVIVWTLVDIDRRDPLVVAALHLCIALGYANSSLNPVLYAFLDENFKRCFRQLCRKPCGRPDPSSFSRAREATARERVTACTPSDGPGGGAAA
# Summary of the method: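 Radioligand displacement on membranes from CHO cells expressing the receptor, read by filter scintillation counting 1 h after dosing. Duplicate single-point screen at 25 uM, then concentration series for actives; loss of signal versus DMSO.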
# [11] = target: human Purinergic Receptor P2Y, P2RY1 (gene 5028) (UniProt P47900); assay: NVS_GPCR_hPY2: NovaScreen (NVS) G Protein-Coupled Receptor Assay for human Purinergic Receptor P2Y (AID 2283281)
# human Purinergic Receptor P2Y, P2RY1 (gene 5028), sequence (P47900 whole entry, looked up): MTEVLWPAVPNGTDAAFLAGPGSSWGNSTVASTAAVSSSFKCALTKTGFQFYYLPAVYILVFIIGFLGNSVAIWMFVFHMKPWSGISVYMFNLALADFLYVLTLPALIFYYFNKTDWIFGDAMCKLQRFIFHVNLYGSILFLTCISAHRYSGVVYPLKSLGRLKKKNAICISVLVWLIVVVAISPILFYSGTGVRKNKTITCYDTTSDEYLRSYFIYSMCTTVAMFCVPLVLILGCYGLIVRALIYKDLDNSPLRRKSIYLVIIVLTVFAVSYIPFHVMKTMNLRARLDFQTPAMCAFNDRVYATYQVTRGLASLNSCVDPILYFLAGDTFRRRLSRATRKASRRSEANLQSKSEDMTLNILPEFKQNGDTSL
# Summary of the method: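 Cell-free radioligand binding using U937-derived protein, 1 h after dosing, filter-based scintillation counting. Screened in duplicate at 25 uM; actives rerun as concentration-response up to 50 uM; loss of signal versus DMSO.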
# [12] = system: rat Adrenergic, Alpha 1B Receptor (Adra1B), gene 24173; assay: NVS_GPCR_rAdra1B: NovaScreen (NVS) G Protein-Coupled Receptor Assay for rat Adrenergic, Alpha 1B Receptor (Adra1B) (AID 2283297)
# Summary of the method: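 Rat liver membranes, radioligand displacement with filter-based scintillation detection, 1 h incubation. Primary screen in duplicate at 25 uM; actives retested in concentration series; activity relative to DMSO.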
# [13] = target: rat Glutamate, NMDA Agonist Site (GluNMDA), Grin1 (gene 24408) (UniProt P35439); assay: NVS_LGIC_rGluNMDA_Agonist: NovaScreen (NVS) Ligand-Gated Ion Channel Assay for rat Glutamate, NMDA Agonist Site (GluNMDA) (AID 2283327)
# Summary of the method: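 Rat forebrain membranes, radioligand binding in the agonist-site protocol; 1 h after dosing; filter-based scintillation counting. Single-concentration duplicate screen at 25 uM, then concentration-response up to 50 uM for actives; gain-of-signal vs DMSO.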
structure (smiles),measurement,setting,value
CCOP(=O)(OCC)OC(=CCl)c1ccc(Cl)cc1Cl,AC50,[1],0.35 µM (active)
CN(C)C(=S)S,AC50,[2],25 µM (active)
same,AC50,[3],6.66 µM (active)
same,outcome,[4],inactive
same,outcome,[5],inactive
Oc1ccc(Cc2ccc(O)cc2)cc1,outcome,[1],inactive
O=c1oc2ccccc2c(O)c1C(CC(O)c1ccc(-c2ccc(Br)cc2)cc1)c1ccccc1 (stereo unspecified),AC50,[1],12.2 µM (active)
same,AC50,[3],13.7 µM (active)
CCOP(=O)(OCC)SCCSCC,outcome,[3],inactive
same,outcome,[6],inactive
Brc1c(Br)c(Br)c(Oc2c(Br)c(Br)c(Br)c(Br)c2Br)c(Br)c1Br,outcome,[6],inactive
CC(C)(COCC1CO1)COCC1CO1 (stereo unspecified),AC50,[6],2.05 µM (active)
O=C1C[C@@H]2OCC=C3CN4CC[C@]56c7ccccc7N1[C@H]5[C@H]2[C@H]3C[C@H]46,outcome,[7],inactive
C[N+](C)(C)Cc1ccccc1,AC50,[8],31.5 µM (active)
same,AC50,[7],25 µM (active)
same,outcome,[7],inactive
CCCCCCCCCCCCN(C)C,outcome,[6],inactive
NC(=O)CCl,AC50,[6],42.5 µM (active)
O=C(O)C1(c2ccc3c(c2)OC[C@H](Cc2ccc(-c4ccccc4)cc2)[C@H]3O)CCCC1,outcome,[9],inactive
[Cl][Sn]([c]1ccccc1)([c]1ccccc1)[c]1ccccc1,AC50,[1],1.29 µM (active)
same,AC50,[3],0.664 µM (active)
same,AC50,[8],9.5 µM (active)
CCOP(=S)(OCC)SCS(=O)(=O)C(C)(C)C,outcome,[1],inactive
same,outcome,[6],inactive
CCCCCCCCCCCCc1cccc(S(=O)(=O)O)c1,AC50,[10],11.8 µM (active)
same,outcome,[11],inactive
same,AC50,[1],8.31 µM (active)
same,AC50,[3],14.4 µM (active)
same,AC50,[12],22.5 µM (active)
same,outcome,[13],inactive
c1ccc2sc(SNC3CCCCC3)nc2c1,AC50,[1],1.12 µM (active)
